Shown are actives, neighbours in structure and some others; about 11% of the full set was active somewhere.
G9a inh = qHTS Assay for Inhibitors of Histone Lysine Methyltransferase G9a; Histone-lysine N-methyltransferase EHMT2 (Homo sapiens), Q96KQ7; G9a H3K9 monomethylation, AlphaScreen, 2 h; Potency, µM (doses to about 102 µM), hits mostly inhibitors; 350,000 compounds, 8.8% hits; AID 504332, 2011; also: nearly all actives have a fitted effect of over 75% in size
Target sequence (Q96KQ7 913-1193 limits assumed): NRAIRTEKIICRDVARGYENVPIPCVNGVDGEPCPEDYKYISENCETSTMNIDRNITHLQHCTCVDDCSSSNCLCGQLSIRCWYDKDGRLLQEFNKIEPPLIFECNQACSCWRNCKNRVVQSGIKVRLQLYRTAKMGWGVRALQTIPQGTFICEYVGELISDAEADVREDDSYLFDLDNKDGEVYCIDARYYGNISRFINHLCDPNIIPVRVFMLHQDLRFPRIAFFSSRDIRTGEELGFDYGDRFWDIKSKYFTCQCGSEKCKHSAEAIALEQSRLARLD
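G9a (20 nM) was preincubated 15 min with compound, then reacted 2 h at room temperature with 500 nM biotin-H3K9 peptide and 20 µM SAM. Monomethyl-H3K9 detected by AlphaScreen using anti-H3K9me1 antibody.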
Tau ThT inhib = qHTS for Inhibitors of Tau Fibril Formation, Thioflavin T Binding; recombinant tau K18 P301L, heparin-induced fibrillization, ThT fluorescence; Potency, µM (top dose mostly 57.4 µM), usual class: inhibitors; 270,000 compounds, 2.1% hits; AID 1460, 2008; also: nearly all actives have a fitted effect of over 55% in size
Target sequence (P10636 561-689 P618L limits assumed): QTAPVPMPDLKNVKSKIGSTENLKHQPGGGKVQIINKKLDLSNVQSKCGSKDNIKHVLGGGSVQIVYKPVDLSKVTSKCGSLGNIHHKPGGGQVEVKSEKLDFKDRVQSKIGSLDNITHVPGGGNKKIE
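Heparin-induced fibrillization of the P301L-mutant K18 repeat-domain fragment of human tau was followed by ThT binding in quantitative high-throughput format.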
Sfp inh = qHTS Assay for Inhibitors of Bacillus subtilis Sfp phosphopantetheinyl transferase (PPTase). 4'-phosphopantetheinyl transferase ffp (Bacillus subtilis), Q9F4F7. Potency, µM, usual class: inhibitors. 310,000 compounds, 3.5% hits. Biochemical Sfp PPTase activity, qHTS;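 also: the enzyme is Sfp with the accession as filed and its product quenches rhodamine fluorescence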
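Compounds were incubated with enzyme (final 15 nM) for 15 min at room temperature before substrate addition started the reaction. Fluorescence at 525 nm excitation, 598 nm emission was recorded immediately and after 30 minutes.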
Tau fluor counter = Counterscreen qHTS for Inhibitors of Tau Fibril Formation, Fluorescence Polarization | tau K18 P301L (four-repeat tau fragment) Alexa594 fluorescence, heparin fibrillization | Potency, µM (titrated, usually from 57.7 µM) | 280,000 compounds, 0.93% hits | AID 1463, 2008; also: nearly all actives have a fitted effect of over 55% in size
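Human K18 P301L tau (15 uM unlabeled plus 0.24 uM Alexa 594-labeled, final) in 100 mM sodium acetate pH 7 was mixed with compound and 20 uM heparin and incubated 6 hr at 37 C.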
Coupling enz = qHTS Assay for Inhibitors of Fructose-1,6-bisphosphate Aldolase from Giardia Lamblia: Coupling assay counterscreen; 290,000 compounds, 0.67% hits; coupling enzyme system counterscreen, AmpLite Red fluorescence; activity change, negative = inhibition, % at 58.2 µM, hits read low; in the data active = activity change below about -30%
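Fluorescence at 525 nm excitation and 598 nm emission measured inhibition of the coupled detection system without aldolase. Compounds (at 57.5 uM final) were preincubated 10 min at room temperature with coupling enzyme reagent before a 20 min substrate/AmpLite Red step.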
Tau FP inhib = qHTS for Inhibitors of Tau Fibril Formation, Fluorescence Polarization; K18 P301L tau heparin fibrillization, Alexa594 FP, 6 h; Potency, µM (top dose mostly 57.7 µM), actives largely listed as inhibitors; 280,000 compounds, 0.39% hits; AID 1468, 2008; also: nearly all actives have a fitted effect of over 55% in size
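Quantitative HTS format: compounds meet 15 uM recombinant K18 P301L tau and Alexa 594-tau tracer in 100 mM sodium acetate pH 7; 20 uM heparin triggers fibrillization at 37 C over 6 hr; FP gives the signal.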
Hits are given with their value; ! = a repeat was not active; [ ] = dose if it differs, or a comment. Unless noted, calls follow the shape of the dose curve; as a rule, active = well fitted curve in the direction sought with a large enough effect; inconclusive = small, poorly fitted or top-dose-only effect, or another doubt; inactive = no such curve, though single readings can be large; an effect the other way counts as inactive or inconclusive.

CCn1c(=O)c2cc(C(=O)NCc3cc(OC)ccc3OC)sc2c2ccccc21 was read as G9a inh inactive, Tau ThT inhib inactive, Tau fluor counter inactive and Tau FP inhib inactive.
For O=C(CC1C(=O)NCCN1CC(c1ccccc1)c1ccccc1)NC1CC1 (centres undefined) the results were G9a inh 45µM, Tau ThT inhib inactive, Sfp inh inactive, Tau fluor counter inactive, Coupling enz inactive and Tau FP inhib inactive.
CC(C)(C)NC(=O)NC(=O)CN1CCN(S(=O)(=O)c2ccc3c(c2)CCCC3)CC1 was read as G9a inh 45µM.
S=C(Nc1ccc(N2CCOCC2)cc1)Nc1ccc2snnc2c1 was read as G9a inh 28.2µM, Tau ThT inhib inconclusive, Sfp inh inactive, Tau fluor counter inconclusive, Coupling enz inactive and Tau FP inhib inactive.
Screening O=C(c1ccccc1)C1C(=O)c2ccccc2C1=O returned G9a inh inactive[2.33 µM], Tau ThT inhib inconclusive, Sfp inh inactive, Tau fluor counter inactive, Coupling enz inactive and Tau FP inhib inactive.
`COC(=O)c1ccc(N2CCOCC2)c(F)c1` gave G9a inh inactive, Tau ThT inhib inactive, Sfp inh inactive, Tau fluor counter inactive, Coupling enz inactive and Tau FP inhib inactive.
For Cc1nn(S(=O)(=O)c2ccc(Cl)cc2)c(C)c1S(=O)(=O)N1CCOCC1 the results were G9a inh inconclusive, Sfp inh inactive and Coupling enz inactive.
NC(=O)c1ccsc1NC(=O)CCS(=O)(=O)c1ccc(Cl)cc1 was read as G9a inh 35µM.
For CNc1nc(N)c(C(=O)Nc2cc(C)on2)s1 the results were G9a inh inactive, Tau ThT inhib inactive, Sfp inh 50µM, Tau fluor counter inactive, Coupling enz inactive and Tau FP inhib inactive.
For COc1ccc(C(=O)CSc2nnc(NC(=O)C3CC(=O)N(c4ccccc4C)C3)s2)cc1 (centres undefined) the results were G9a inh 35µM, Tau ThT inhib inactive, Sfp inh inactive, Tau fluor counter inactive, Coupling enz inactive and Tau FP inhib inactive.
Screening COc1cccc([C@@H]2Oc3ccc(Br)cc3C(=O)[C@H]2OC(=O)NS(=O)(=O)c2ccc(F)cc2)c1 returned Tau ThT inhib inactive, Sfp inh inactive, Tau fluor counter inactive, Coupling enz inactive and Tau FP inhib inactive.
Screening C=C(C(=O)c1ccccc1)C(c1ccccc1)C(C)C(=O)c1ccccc1 (centres undefined) returned G9a inh inactive, Tau ThT inhib inactive, Sfp inh inactive, Tau fluor counter inactive, Coupling enz inactive and Tau FP inhib inactive.
`Nc1ccc(Cc2ccc(N)c(O)c2)cc1O` gave G9a inh 50µM, Tau ThT inhib 14µM, Sfp inh inactive, Tau fluor counter inconclusive, Coupling enz inactive and Tau FP inhib inconclusive.
O=C(CSc1ncnc2c(-c3ccc(Cl)cc3)nsc12)c1ccccc1 was read as G9a inh inactive, Tau ThT inhib 18µM, Sfp inh inactive, Tau fluor counter inconclusive, Coupling enz inactive and Tau FP inhib inconclusive.
Screening CC(C)NC(=O)N1CC2(CCN(C(=O)c3ccncc3)CC2)C1 returned G9a inh inactive[12.7 µM], Sfp inh inactive and Coupling enz inactive.
For COc1ccc(S(=O)(=O)NC2(C(F)(F)F)NC(=O)N(CCc3ccc(OC)c(OC)c3)C2=O)cc1 (centres undefined) the results were G9a inh 50.1µM!, Tau ThT inhib inactive, Sfp inh inactive, Tau fluor counter inactive, Coupling enz inactive and Tau FP inhib inactive.
Screening COc1ccc(OC)c(CCNC(=O)CCn2c(=O)c3cccn3c3cccnc32)c1 returned G9a inh inactive, Tau ThT inhib inactive, Tau fluor counter inactive and Tau FP inhib inactive.

High-throughput results from PubChem BioAssay.
